Reference: PubChem BioAssay (NCI)
This is part of a sample that, as a whole, favours compounds with a hit. Of some 79,000 tested, about 15% had one in any assay. A number with no mark means an inactive call. The source made the active and inactive calls. Cut-off read from the data, not from the text of the source: active = growth inhibition above about 70%; inactive = the rest.

How the values were obtained:
[1] = NCI Yeast Anticancer Drug Screen. Data for the rad50 strain (AID 155);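 note: 0% = growth of vehicle-only cultures of the same strain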; conditions: S. cerevisiae rad50 strain growth inhibition; at 50.0 µM; active compounds read high
Method in brief: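 Growth of the mutant yeast was measured after compound exposure and referenced to vehicle-treated cultures.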

[2] = NCI Yeast Anticancer Drug Screen. Data for the mec2-1 strain (AID 157); conditions: S. cerevisiae mec2-1 strain, at 50.0 µM, active compounds read high
Method in brief: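 Mutant yeast (mec2-1) grown with compound; growth inhibition relative to vehicle control reported.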

[3] = NCI Yeast Anticancer Drug Screen. Data for the sgs1 mgt1 strain (AID 161);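 note: 0% = growth of cultures given vehicle only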; conditions: S. cerevisiae sgs1 mgt1 strain, at 50.0 µM, active compounds read high
Method in brief: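 Compounds are added to genetically altered yeast, and growth is compared with cultures given vehicle alone to give percent inhibition.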

[4] = NCI Yeast Anticancer Drug Screen. Data for the cln2 rad14 strain (AID 165);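 note: 0% = growth equal to vehicle treated cultures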; conditions: S. cerevisiae cln2 rad14 strain, at 50.0 µM, active compounds read high
Method in brief: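 Readout is yeast growth inhibition versus vehicle-treated controls, using a strain with cln2 and rad14 alterations exposed to compound.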

[5] = NCI Yeast Anticancer Drug Screen. Data for the bub3 strain (AID 167); conditions: S. cerevisiae bub3 mutant strain, at 50.0 µM, active compounds read high
Method in brief: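 Whole-cell yeast assay. The mutant strain was incubated with compounds, and growth inhibition was determined by comparison with vehicle-treated cells.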

[6] = NCI Yeast Anticancer Drug Screen. Data for the mlh1 rad18 strain (AID 175); conditions: S. cerevisiae mlh1 rad18 strain growth inhibition; at 50.0 µM; active compounds read high
Method in brief: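 Genetically defined yeast (DNA repair-deficient) exposed to compounds; growth inhibition determined relative to vehicle.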

SMILES | growth inhibition [1] | growth inhibition [2] | growth inhibition [3] | growth inhibition [4] | growth inhibition [5] | growth inhibition [6]
CC(C)(C)OC(=O)NC(CSCc1ccc(C(=O)c2ccccc2)cc1)C(=O)O (stereo not given) | -23.9% | -28.1% | -15.3% | 10.6% | -12.8% | -2.3%
Cc1ccc(-n2cnc3c(Cl)ncnc32)cc1 | -18.1% | -0.05% | -12.1% | -15.2% | -16.8% | 3.3%
CCOC(=O)C(=CNc1ccc(N(CC)CC)cc1)C(=O)OCC | -12.7% | -7.85% | -8% | 47.6% | 8.3% | 0.35%
CC(C)(C#N)C(C)(C)c1cnc2ccccc2c1 | 15.2% | -7.15% | -9.4% | -52.5% | -2.25% | -12.4%
CCOC(=O)C1=C(O)c2ccccc2S(=O)(=O)N1C (tested in a mixture with another compound) | 4.05% | 20.3% | 14% | -18.9% | -25.6% | 0%
CCCC(C)C(=O)OCCCc1ccccc1 (stereo not given) | 7.55% | -5.2% | 2.9% | -20.1% | 18.8% | 3.8%
O=S(=O)(Oc1ccc(Cl)cc1)c1cccc(S(=O)(=O)Oc2ccc(Cl)cc2)c1 | 12.8% | 1.6% | -2.65% | -5.55% | 5.5% | 1.8%
COc1ccc2c(c1OC)C(=O)OC2(O)C1=NCCc2cc3c(cc21)OCO3 (stereo not given) | 19% | -7.25% | 8.1% | 21.3% | 4.05% | 13.2%
O=P(Nc1ccc(Cl)c(Cl)c1)(N1CCCCC1)N1CCCCC1 | 3.5% | -47.8% | -12.4% | -12.8% | 2.45% | 14.7%
CCC1CN2CCc3cc(OC)c(OC)cc3C2CC1C#N (stereo not given) | 15.4% | 9.2% | 23.8% | 21.1% | 12.1% | 23.1%
CN(CCC(=O)O)S(=O)(=O)c1ccccc1 | -13.1% | -17.2% | -10.6% | -9.1% | -46.4% | -3.8%
COC(=O)CC1C=CC(OC)[C@@]2(C)C(=O)C(OC)=CC(=O)[C@@H]12 (stereo not given in full) | 8.7% | -15.1% | -11.4% | 19.6% | 2.4% | -3.45%
O=C(O)c1nccc2c(O)cccc12 | -5.75% | -4.45% | -16.1% | -19.6% | -23.9% | 3.3%
O=C1C2=C(Nc3ccccc3N2)OC1c1ccccc1Cl (stereo not given) | -0.95% | -11.7% | -22.1% | 6.7% | -21.8% | 4%
CN(C)c1ccc(C(c2cc3c(cc2O)OCO3)N2CCN(C(c3ccc(N(C)C)cc3)c3cc4c(cc3O)OCO4)CC2)cc1 (stereo not given) | 39.8% | 31.4% | 28.9% | 9.3% | 13.8% | 36.5%
N#Cc1sc2nc3c(c(-c4ccccc4)c2c1N)CCCC3 | -8.3% | -4.65% | -0.95% | -8.4% | -8.1% | -5.75%
CC(C)CNC(=S)N/N=C/c1ccc(N)cc1 | 31.6% | 13.7% | 3% | 27.8% | 6% | -1.1%
Cn1c(=O)[nH]c2c(-c3ccccc3)n[nH]c2c1=O | 11.3% | -1.65% | 3.5% | -45.5% | 1.4% | 4.3%
CCOC(=O)CCCOc1ccccc1 | 24.4% | -2.95% | -9.55% | 7.6% | 16.1% | 19.7%
O/C=C(\Cl)CCl | 17.2% | -7.15% | 12.4% | 11.9% | 5.1% | 16.2%

SMILES | growth inhibition [1] | growth inhibition [2] | growth inhibition [3] | growth inhibition [4] | growth inhibition [5] | growth inhibition [6]
CCOc1cc(/C=N/NC(=O)C(O)C(O)C(O)C(O)CO)ccc1O (stereo not given) | 1.5% | 38.6% | 27.9% | 4.45% | 39.8% | 30.6%
CC(C)(C)NC(=S)NC1CC2CC1C1Cc3ccccc3C21 (stereo not given) | 20.6% | -1.45% | 22.9% | -37.5% | 5.8% | 1.9%
CC(=O)c1c(-c2nc(=S)[nH]c(C)c2C(C)=O)nc(=S)[nH]c1C | 15.1% | 9.95% | 6.3% | 0.45% | -1.45% | 16.8%
O=C1C(=O)C(c2ccccc2)S(=O)(=O)C1c1ccccc1 (stereo not given) | -5.3% | -5.05% | -6.3% | 4.3% | 7.55% | 14.6%
Cc1cc2cccc(C)c2[nH]1 | -11.4% | -4.75% | 18.6% | 0.5% | 4.6% | -9.2%
C=CCCC1CC(OCC)OC(CCC=C)O1 (stereo not given) | 16.9% | 1.15% | 1.25% | -24.8% | -6.3% | 13.8%
O=c1c2ccccc2[nH]c2ccc(Cl)cc12 | 47.6% | 13.9% | 24.9% | 21.6% | -9.65% | 61.1%
O=c1[nH]c2cccnc2c(=O)n1O | -6.5% | -8.7% | -7.35% | -39.8% | 12.2% | -5.5%
CCOC(=O)N1CCN(Cc2cc(=O)n3cc(C)ccc3n2)CC1 | -14.1% | -15.5% | 11.3% | 16.2% | 5.95% | 2.2%
COc1cccc2c1C1(O)C2CCCC12OCCCO2 (stereo not given) | -26.3% | -10.3% | -50% | 6.5% | -29.4% | -31.2%
O=S(/C=C/C=C/S(=O)(=O)c1ccccc1)c1ccccc1 (stereo not given) | 18.1% | 24.2% | 30.5% | 19.3% | 43.4% | 74% (active)
COc1ccc(-c2cc(N3CCN(c4ccccc4)CC3)c(C#N)c(=O)o2)cc1 | 25.1% | 3.3% | 18.5% | 15.8% | -2.1% | 12.1%
CC(=O)Oc1cccn2c(C(=O)C(=O)c3ccc4c(OC(C)=O)cccn34)ccc12 | 5.15% | 1.8% | -12.9% | -0.55% | -4.85% | 14.7%
N/N=C(/Cc1ccccc1)NNO | 30.4% | 13.8% | 27.1% | 22.4% | 12.8% | 22.2%
O=[N+]([O-])c1ccc(Cc2ncnc3c2ncn3C2OC(CO)C(O)C2O)cc1 (stereo not given) | 5.1% | -13.2% | -16.4% | -0.95% | 2.15% | -18.9%
COc1cc(CNC(=O)CCCCCCCCCCSSCCCCCCCCCCC(=O)NCc2ccc(O)c(OC)c2)ccc1O | -20.4% | -32.8% | -22.9% | 5.9% | -13.3% | -24.8%
COc1ccc(NC(C)c2ccncc2)cc1 (stereo not given) | -17.8% | -16% | -29% | -9.95% | -9.9% | -46%
NC(=O)C12CC3CC(CC(Br)(C3)C1)C2 | -7.9% | -6.85% | -8.25% | 16.2% | 2.5% | -7.1%
NC(=O)c1nnc2c(F)cccc2c1N | -39.2% | -29.4% | -15.3% | -0.8% | -27.2% | -24.6%
c1ccc2c(c1)nc1n2C2CCC(C2)N1 (stereo not given) | 4% | 10% | 18.8% | 21.9% | 6.15% | 15.7%
